VCAM1 pot: TNF alpha stimulated VCAM1 expression potentiation; HUVEC TNFa-stimulated VCAM-1 immunofluorescence, high-content imaging; scaled per plate to unstimulated/TNFa-only wells; activation, % at 2 µM; 93,000 tested, 0.19% active; AID 808;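 active = activation above the screen mean plus 3 SD, with well images confirming the hit on visual review, cut at about 28% in these data, passing the limit was not always enough; inconclusive = activation above that limit but images do not confirm it; inactive = activation not above that limit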;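 also: signal is the number of cytoplasmic VCAM-1 stained grains per positive cell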
VCAM1 pot confirm: potentiators of TNFa-induced VCAM1 expression, confirmation, imaging, HUVEC, triplicate retest | HUVEC TNFa-stimulated VCAM-1 immunofluorescence imaging | activation, % at 2 µM | AID 1034 | 230 tested, under 10 active | shares compounds with VCAM1 pot;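 active = activation above 30% in triplicate retests at 2 µM, then confirmed by visual review of the well images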
Of the large screens only hits and unclear results are named; the others gave an inactive call (follow-up assays come after a bar, where shown). Shown is part of a subset that was picked to be rich in hits.

CCCc1nn(-c2ccccc2)c2c1C(c1cccs1)C(C#N)=C(N)O2 (stereo unspecified)	none
OC(COCc1ccc2c(c1)OCO2)CN1CCN(Cc2ccccc2)CC1 (stereo unspecified)	none
O=C(NC(NCCCN1CCOCC1)(C(F)(F)F)C(F)(F)F)C1CCCCC1	none
CCCC1=C(C(=O)OCC)C(c2c(C)nn(-c3ccccc3)c2Cl)C(C#N)=C(N)O1 (stereo unspecified)	VCAM1 pot 44 | VCAM1 pot confirm inactive
COc1ccc(CSc2nc3ccccc3[nH]2)cc1	none
CCc1ccc(NC(=O)Cn2c(=O)n(CCCC(=O)NCc3ccco3)c(=O)c3ccccc32)cc1	VCAM1 pot inconclusive | VCAM1 pot confirm inactive
CC(=O)c1cccc(N(CC(=O)O)S(C)(=O)=O)c1	none
Cc1ccc(NC(=O)CCN2C(=O)CSC2=O)cc1	none
Cc1ccc(S(=O)(=O)NC(=O)Nc2cc(C)ccc2F)cc1	none
CCN(Cc1ccccc1)C(=O)Cn1c(=O)n(CC(=O)NCc2ccco2)c(=O)c2sccc21	none
CC/C(=C\C(=O)c1ccncc1)Nc1ccc(Br)cc1	none
COc1cccc(CNC(=O)C2CCCN(c3nn4c(=O)cc(C)nc4s3)C2)c1OC (stereo unspecified)	none
COc1cc(NC(=O)NS(=O)(=O)c2ccc(C)cc2)cc(OC)c1	VCAM1 pot 60 | VCAM1 pot confirm inactive
c1ccc2cc(OCc3nc4ccccc4[nH]3)ccc2c1	VCAM1 pot 66 | VCAM1 pot confirm inactive
C=CCn1c(SCc2ccc([N+](=O)[O-])cc2)nnc1C(C)NC(=O)c1ccccc1 (stereo unspecified)	none
Cn1c(SCC(=O)CC(=O)Nc2ccccc2)nnc1-c1ccc(O)cc1	none
CN1CCCCc2c1[nH]c1ccccc1c2=O	none
CCn1cc(C(=O)N=c2sc3ccccc3n2C)c(=O)c2ccc(C)nc21	none
Cc1cc(C)n(C(=O)COc2ccc(Cl)cc2Cl)n1	VCAM1 pot 43 | VCAM1 pot confirm inactive
COc1ccc(-c2cc(C(=O)Nc3cc(C)n(Cc4ccc(Cl)cc4)n3)no2)cc1OC	none
CC(C)(CO)NC(=O)CCCOc1ccc(Cl)cc1Cl	none
CC(C)NC(=O)c1ccccc1NC(=O)CCc1ccccc1	none
CCn1c(=O)cc(OCC(=O)NCc2ccco2)c2ccccc21	none
CON1C(=O)CN(C(C)=O)C1c1ccc(Cl)cc1Cl (stereo unspecified)	none
CCOc1ccccc1CNS(=O)(=O)c1ccc2c(c1)oc(=O)n2C	none
COCCCn1c(SCC(=O)NCc2ccccc2)nc2ccccc2c1=O	none
COc1ccc(CN(C(=O)CNC(=O)c2ccco2)C(C(=O)NC2CCCC2)c2ccco2)cc1 (stereo unspecified)	none
CC(CC(=O)Nc1cc([N+](=O)[O-])ccc1Cl)c1ccccc1 (stereo unspecified)	VCAM1 pot 53 | VCAM1 pot confirm inactive
COc1cccc(CN2CCN(c3ncccn3)CC2)c1	none
CCn1c(SCC(=O)n2nc(C)cc2C)nnc1-c1ccc2c(c1)OCO2	none
CCC(C)COC(=O)C(C#N)c1nc2ccccc2nc1N1CCCCC1 (stereo unspecified)	VCAM1 pot 36 | VCAM1 pot confirm inactive
COc1cc2c(cc1NC(=O)c1cc(-c3ccncc3)nc3ccc(C)cc13)oc1ccccc12	none
COc1ccc(N2C(=O)CC(N3CCN(S(=O)(=O)c4c(F)cccc4F)CC3)C2=O)cc1OC (stereo unspecified)	VCAM1 pot 57 | VCAM1 pot confirm inactive
C=CCNC(=O)c1onc(CSc2ccccc2CC)c1C(=O)O	none
CC(=O)OC1COC(N2CCc3cc([N+](=O)[O-])ccc32)C(OC(C)=O)C1OC(C)=O (stereo unspecified)	none
CC(C)CN1C(=O)c2ccc(C(=O)Nc3nccs3)cc2C1=O	none
CCOc1ccc2ccccc2c1/C=N/n1cncn1	none
O=C(NCc1ccco1)c1cc2c(s1)CCCCC2	none
CC(=O)NC1=NN(C(C)=O)C2(CCCCC2)S1	none
CCOc1cc2[nH]c(=S)n(CCCC(=O)NCc3ccco3)c(=O)c2cc1OCC	none
CCC(CC)C(=O)c1c[nH]c(C(=O)NCC2CCCO2)c1 (stereo unspecified)	none
C/C=C/c1ccc(OCCn2cncn2)c(OC)c1	none
COc1ccccc1N(CC(=O)Nc1cccnc1)S(=O)(=O)c1ccccc1	none
CS(=O)(=O)N(CC(=O)N1CCN(c2ccccc2F)CC1)c1cc(C(F)(F)F)ccc1Cl	none
O=C(CCCn1c(=O)c2ccccc2n(CC(=O)NCc2ccco2)c1=O)NCc1ccco1	VCAM1 pot inconclusive | VCAM1 pot confirm inactive
O=C(NCc1ccco1)c1n[nH]c(=O)c2ccccc12	none
COCCCn1c(-c2ccccc2)nc2ccccc2c1=O	VCAM1 pot 31 | VCAM1 pot confirm inactive
COc1ccc(CCN2C(=O)CC(Sc3ncccc3C(=O)O)C2=O)cc1OC (stereo unspecified)	none
O=C(C1CCN(C2CC(=O)N(c3ccc(Cl)cc3)C2=O)CC1)N1CCOCC1 (stereo unspecified)	none
